PubChem BioAssay (NCATS)
Values joined by “and” are separate entries in the source; they are usually repeats but may differ in a detail not shown here. Identical values can stand only once. Results filed as inconclusive are left out. Active and inactive are the calls of the source. The call rests on the fitted dose curve; in most records, active means well fitted inhibition curve with a large enough effect; inconclusive means small, poorly fitted or top-dose-only effect; inactive means flat fitted curve, though single readings scatter.

Legend:
Assay in all cases: qHTS profiling for inhibitors of Plasmodium falciparum proliferation (AID 504749); further: nearly all actives have a fitted effect of over 60% in size
Conditions in all cases: P. falciparum in erythrocytes, SYBR Green DNA, 72 h; series mostly up to 28.7 µM
FAB9 = system: FAB9
Summary of the method: (§1)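 Readout was DNA-dye fluorescence from lysed cultures, ex 485/em 535 nm. Parasitized red cells had grown 72 h with compound; data scaled between 0.29 uM artemisinin and DMSO wells and corrected using vehicle-only plates.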

HB3 = system: HB3
Summary of the method: as §1

JCK = system: JCK
Summary of the method: as §1

P93_24 = system: P93_24
Summary of the method: as §1

PAD = system: PAD
Summary of the method: as §1

PC15 = system: PC15
Summary of the method: as §1

PC49 = system: PC49
Summary of the method: as §1

TAB109 = system: TAB109
Summary of the method: as §1

ICS = system: ICS
Summary of the method: as §1

N140 = system: N140
Summary of the method: as §1

P94_40 = system: P94_40
Summary of the method: as §1

SC27B = system: SC27B
Summary of the method: as §1

TAB113 = system: TAB113
Summary of the method: as §1

TAB165 = system: TAB165
Summary of the method: as §1

W2 = system: W2
Summary of the method: as §1

GB4 = system: GB4
Summary of the method: as §1

PC26 = system: PC26
Summary of the method: as §1

Measured: Potency
Potency means the concentration at half of the fitted maximal effect.

C[C@H]1CCC[C@H](O)CCCCCc2cc(O)cc(O)c2C(=O)O1
inactive: FAB9 | HB3 | JCK | P93_24 | PAD | PC15 | PC49 | TAB109

C=CCC1(C(C)CCC)C(=O)N=C(S)NC1=O (configuration not stated)
not listed: GB4 | PC26
inactive: all other assays above

CN1CCCC(=C(c2cccs2)c2cccs2)C1
inactive: FAB9 | HB3 | JCK | PC15
active: GB4 8.49 µM | W2 4.78 µM

CC(C)(C)c1cc(O)ccc1O
active: GB4 3.79 µM and 12 µM | HB3 10 µM | ICS 3.16 µM and 2 µM | N140 11.2 µM | P93_24 11.2 µM and 8.91 µM | P94_40 7.08 µM and 12.6 µM | PAD 11.2 µM | PC15 11.2 µM | PC26 12 µM | SC27B 7.94 µM | TAB109 4.47 µM | TAB113 12.6 µM | TAB165 10 µM | W2 1.69 µM and 4.26 µM

OC(c1ccccc1)(c1ccccc1)C1CN2CCC1CC2 (configuration not stated)
inactive: FAB9 | HB3 | JCK | N140 | P93_24 | P94_40 | SC27B | TAB113 | TAB165
active: PC49 1 µM

CCOP(=O)(OCC)O/C(=C/Cl)c1ccc(Cl)cc1Cl
not listed: P93_24 | ICS | P94_40 | SC27B | W2 | GB4 | PC26
inactive: all other assays above

CCC(=O)O[C@@](Cc1ccccc1)(c1ccccc1)[C@@H](C)CN(C)C
inactive: FAB9 | HB3 | JCK | P94_40 | PAD | SC27B | TAB109 | TAB113 | TAB165

N#CC(C#N)=Cc1cc(O)c(O)c(O)c1
active: GB4 10.7 µM | HB3 8.91 µM | ICS 2.82 µM | N140 15.8 µM | P93_24 5.01 µM | P94_40 11.2 µM | PAD 7.08 µM | PC15 6.31 µM | PC26 8.49 µM | TAB109 3.98 µM | TAB165 7.94 µM

CCCC(=O)OC(C(Cl)(Cl)Cl)P(=O)(OC)OC (configuration not stated)
not listed: P93_24 | PC15 | ICS | P94_40 | W2 | PC26
inactive: all other assays above

CCNC(C)Cc1cccc(C(F)(F)F)c1 (configuration not stated)
not listed: W2 | GB4
inactive: all other assays above

Cc1sc2ccccc2c1CC1=NCCN1
not listed: PC15 | W2 | GB4
inactive: all other assays above

CC(C)Nc1ccc(Nc2ccccc2)cc1
active: FAB9 10 µM | GB4 5.36 µM | ICS 7.08 µM | N140 7.94 µM | P93_24 7.94 µM | P94_40 8.91 µM | PAD 10 µM | PC26 4.78 µM | SC27B 12.6 µM | TAB109 7.94 µM | TAB113 10 µM | TAB165 7.94 µM | W2 4.78 µM
inactive: PC49

CCCCCCCCOC(=O)c1ccccc1C(=O)OCCCCCCCC
not listed: P93_24 | ICS
inactive: all other assays above

CN1[C@@H]2CC[C@H]1CC(OC1c3ccccc3CCc3ccccc31)C2 (some centres not stated)
active: P93_24 3.98 µM | TAB165 3.98 µM | W2 2.28 µM
inactive: FAB9 | HB3 | JCK | PC15 | PC49 | TAB113

O=S(=O)(O)c1cc(O)ccc1O
not listed: GB4
inactive: all other assays above

CC(=O)O[C@H]1CC[C@H]2[C@@H]3CCC4=CC(=O)CCC4=C3C=C[C@]12C
not listed: P94_40 | GB4
inactive: all other assays above
